# Several values for one entry are separate records, joined by “and”; a condition that tells them apart may be missing. Identical values can stand only once. Like-named read-outs stand apart in the source and are kept apart here.
# How the values were obtained:
# JNK1 = tested on: T1, JNK1; details: concentration: 1 μM, replicates: in singlicate, n = 1
# T1 construct: gene MAPK8
# JNK2 = tested on: T2, JNK2; details: concentration: 1 μM, replicates: in singlicate, n = 1
# T2 construct: gene MAPK9
# JNK3 = tested on: T3, JNK3; details: concentration: 1 μM, replicates: in singlicate, n = 1
# T3 construct: gene MAPK10
# KIT-autoinhibited = details: concentration: 1 μM, replicates: in singlicate, n = 1
# KIT = details: concentration: 1 μM, replicates: in singlicate, n = 1
# LATS1 = details: concentration: 1 μM, replicates: in singlicate, n = 1
# LATS2 = details: concentration: 1 μM, replicates: in singlicate, n = 1
# LCK = details: concentration: 1 μM, replicates: in singlicate, n = 1
# LIMK1 = details: concentration: 1 μM, replicates: in singlicate; n = 1
# LIMK2 = details: concentration: 1 μM, replicates: in singlicate, n = 1
# LKB1 = tested on: T4, LKB1; details: concentration: 1 μM, replicates: in singlicate, n = 1
# T4 construct: gene STK11
# LOK = tested on: T5, LOK; details: concentration: 1 μM, replicates: in singlicate, n = 1
# T5 construct: gene STK10
# LRRK2 = details: concentration: 1 μM, replicates: in singlicate; n = 1
# LTK = details: concentration: 1 μM, replicates: in singlicate; n = 1
# LYN = details: concentration: 1 μM, replicates: in singlicate, n = 1
# LZK = tested on: T6, LZK; details: concentration: 1 μM, replicates: in singlicate, n = 1
# T6 construct: gene MAP3K13
# MAK = details: concentration: 1 μM, replicates: in singlicate, n = 1
# MAP3K15 = details: concentration: 1 μM, replicates: in singlicate, n = 1
# MAP3K1 = details: concentration: 1 μM, replicates: in singlicate, n = 1
# MAP3K2 = details: concentration: 1 μM, replicates: in singlicate, n = 1
# 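Also: KINOMEscan kinase panel screen.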
smiles,measurement,setting,value
COC(=O)c1cccc(NC(=O)NCCNc2ccnc(Nc3ccc(F)cc3)n2)c1 [GSK1379883],%Inh,JNK1,18%
same,%Inh,JNK2,25%
same,%Inh,JNK3,7%
same,%Inh,KIT-autoinhibited,0%
same,%Inh,KIT,23%
same,%Inh,LATS1,0%
same,%Inh,LATS2,0%
same,%Inh,LCK,5%
same,%Inh,LIMK1,0%
same,%Inh,LIMK2,19%
same,%Inh,LKB1,16%
same,%Inh,LOK,0%
same,%Inh,LRRK2,0%
same,%Inh,LTK,0%
same,%Inh,LYN,0%
same,%Inh,LZK,1%
same,%Inh,MAK,26%
same,%Inh,MAP3K15,0%
same,%Inh,MAP3K1,0%
same,%Inh,MAP3K2,0%
COc1ccc(-c2nc3n(c2-c2ccncc2)CCC3)cc1 [SKF-104493],%Inh,JNK1; 1 µM,46% and 22%
same,%Inh,JNK2; 1 µM,37% and 50%
same,%Inh,JNK3; 1 µM,47% and 65%
same,%Inh,KIT-autoinhibited; 1 µM,0% and 19%
same,%Inh,KIT; 1 µM,0% and 25%
same,%Inh,LATS1; 1 µM,0% and 19%
same,%Inh,LATS2; 1 µM,16% and 12%
same,%Inh,LCK; 1 µM,26% and 23%
same,%Inh,LIMK1,0%
same,%Inh,LIMK2; 1 µM,0% and 3%
same,%Inh,LKB1; 1 µM,27% and 21%
same,%Inh,LOK; 1 µM,19% and 11%
same,%Inh,LRRK2,0%
same,%Inh,LTK,2%
same,%Inh,LYN; 1 µM,9% and 0%
same,%Inh,LZK; 1 µM,0% and 5%
same,%Inh,MAK; 1 µM,19% and 0%
same,%Inh,MAP3K15; 1 µM,3% and 4%
same,%Inh,MAP3K1; 1 µM,11% and 1%
same,%Inh,MAP3K2; 1 µM,6% and 0%
O=c1cc(N2CCOCC2)nc2n(Cc3cccc(Cl)c3)ccn12 [GSK2296823],%Inh,JNK1,21%
same,%Inh,JNK2,12%
same,%Inh,JNK3,7%
same,%Inh,KIT-autoinhibited,4%
same,%Inh,KIT,11%
same,%Inh,LATS1,0%
same,%Inh,LATS2,46%
same,%Inh,LCK,17%
same,%Inh,LIMK1,15%
same,%Inh,LIMK2,0%
same,%Inh,LKB1,0%
same,%Inh,LOK,0%
same,%Inh,LRRK2,35%
same,%Inh,LTK,0%
same,%Inh,LYN,0%
same,%Inh,LZK,0%
same,%Inh,MAK,0%
same,%Inh,MAP3K15,11%
same,%Inh,MAP3K1,6%
same,%Inh,MAP3K2,8%
Clc1ccc(-c2cc(-c3c[nH]nc3-c3ccccn3)ccn2)cc1 [GW681251],%Inh,JNK1,35%
same,%Inh,JNK2,30%
same,%Inh,JNK3,33%
same,%Inh,KIT-autoinhibited,0%
same,%Inh,KIT,54%
same,%Inh,LATS1,0%
same,%Inh,LATS2,0%
same,%Inh,LCK,13%
same,%Inh,LIMK1,0%
same,%Inh,LIMK2,0%
same,%Inh,LKB1,0%
same,%Inh,LOK,30%
same,%Inh,LRRK2,46%
same,%Inh,LTK,0%
same,%Inh,LYN,0%
same,%Inh,LZK,0%
same,%Inh,MAK,14%
same,%Inh,MAP3K15,0%
same,%Inh,MAP3K1,26%
same,%Inh,MAP3K2,3%
Cl.c1ccc(Cn2ncc3cc(Nc4ncnc5ccccc45)ccc32)cc1 [GW273749],%Inh,JNK1,5%
same,%Inh,JNK2,5%
same,%Inh,JNK3,0%
same,%Inh,KIT-autoinhibited,0%
same,%Inh,KIT,4%
same,%Inh,LATS1,0%
same,%Inh,LATS2,0%
same,%Inh,LCK,15%
same,%Inh,LIMK1,0%
same,%Inh,LIMK2,75%
same,%Inh,LKB1,0%
same,%Inh,LOK,0%
same,%Inh,LRRK2,0%
same,%Inh,LTK,0%
same,%Inh,LYN,0%
same,%Inh,LZK,0%
same,%Inh,MAK,33%
same,%Inh,MAP3K15,0%
same,%Inh,MAP3K1,7%
same,%Inh,MAP3K2,0%
Nc1nc(-c2cccnc2)c(-c2ccnc3ccccc23)s1 [GW684083],%Inh,JNK1,23%
same,%Inh,JNK2,29%
same,%Inh,JNK3,11%
same,%Inh,KIT-autoinhibited,0%
same,%Inh,KIT,23%
same,%Inh,LATS1,0%
same,%Inh,LATS2,26%
same,%Inh,LCK,17%
same,%Inh,LIMK1,0%
same,%Inh,LIMK2,0%
same,%Inh,LKB1,15%
same,%Inh,LOK,0%
same,%Inh,LRRK2,0%
same,%Inh,LTK,0%
same,%Inh,LYN,72%
same,%Inh,LZK,14%
same,%Inh,MAK,10%
same,%Inh,MAP3K15,0%
same,%Inh,MAP3K1,6%
same,%Inh,MAP3K2,0%
COc1ccc(Nc2nccc(N3CCC(NC(=O)c4cccc(NC(C)=O)c4)C3)n2)cc1 (centres unmarked) [GSK1379732],%Inh,JNK1,16%
same,%Inh,JNK2,23%
same,%Inh,JNK3,26%
same,%Inh,KIT-autoinhibited,0%
same,%Inh,KIT,7%
same,%Inh,LATS1,0%
same,%Inh,LATS2,9%
same,%Inh,LCK,9%
same,%Inh,LIMK1,0%
same,%Inh,LIMK2,0%
same,%Inh,LKB1,22%
same,%Inh,LOK,0%
same,%Inh,LRRK2,0%
same,%Inh,LTK,0%
same,%Inh,LYN,0%
same,%Inh,LZK,46%
same,%Inh,MAK,14%
same,%Inh,MAP3K15,0%
same,%Inh,MAP3K1,0%
same,%Inh,MAP3K2,0%
CCc1nc(-c2cccc(N(C)S(=O)(=O)c3ccccc3)c2)c(-c2ccnc(Nc3ccc(N4CCN(C(C)=O)CC4)nc3)n2)s1 [GSK1645895],%Inh,JNK1,23%
same,%Inh,JNK2,30%
same,%Inh,JNK3,22%
same,%Inh,KIT-autoinhibited,8%
same,%Inh,KIT,19%
same,%Inh,LATS1,0%
same,%Inh,LATS2,20%
same,%Inh,LCK,44%
same,%Inh,LIMK1,31%
same,%Inh,LIMK2,0%
same,%Inh,LKB1,4%
same,%Inh,LOK,15%
same,%Inh,LRRK2,0%
same,%Inh,LTK,0%
same,%Inh,LYN,4%
same,%Inh,LZK,0%
same,%Inh,MAK,22%
same,%Inh,MAP3K15,0%
same,%Inh,MAP3K1,22%
same,%Inh,MAP3K2,0%
Cl.Cl.c1ccc(-c2cc3ccncc3cc2OC2CCNCC2)cc1 [GSK1122999],%Inh,JNK1,14%
same,%Inh,JNK2,15%
same,%Inh,JNK3,0%
same,%Inh,KIT-autoinhibited,0%
same,%Inh,KIT,18%
same,%Inh,LATS1,33%
same,%Inh,LATS2,50%
same,%Inh,LCK,38%
same,%Inh,LIMK1,18%
same,%Inh,LIMK2,34%
same,%Inh,LKB1,3%
same,%Inh,LOK,0%
same,%Inh,LRRK2,0%
same,%Inh,LTK,24%
same,%Inh,LYN,38%
same,%Inh,LZK,0%
same,%Inh,MAK,28%
same,%Inh,MAP3K15,0%
same,%Inh,MAP3K1,19%
same,%Inh,MAP3K2,13%
CS(=O)(=O)CCNCc1nc(-c2ccc3ncnc(Nc4ccc(OCc5cccc(F)c5)c(Cl)c4)c3c2)cs1.Cl [GW583340],%Inh,JNK1,0%
same,%Inh,JNK2,0%
same,%Inh,JNK3,0%
same,%Inh,KIT-autoinhibited,0%
same,%Inh,KIT,7%
same,%Inh,LATS1,0%
same,%Inh,LATS2,9%
same,%Inh,LCK,5%
same,%Inh,LIMK1,0%
same,%Inh,LIMK2,3%
same,%Inh,LKB1,17%
same,%Inh,LOK,20%
same,%Inh,LRRK2,0%
same,%Inh,LTK,0%
same,%Inh,LYN,0%
same,%Inh,LZK,0%
same,%Inh,MAK,23%
same,%Inh,MAP3K15,0%
same,%Inh,MAP3K1,0%
same,%Inh,MAP3K2,0%

# Reference: paper PMC5540273 (PLoS ONE, 2017)
